Screening data from PubChem BioAssay.
SMN2 splice enh – increases expression of the SMN2 splice variant. HEK293 SMN2-luciferase splicing reporter, luminescence, 30-36 h. Potency, µM (series often up to 46.1 µM), for the others: at the top dose activity change, positive = activation, most hits filed as activators. 2.8% of 210,000 active; note: % of control where 0% means no effect; nearly all actives have a fitted effect of over 55% in size
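qHTS luciferase splicing reporter: luminescence rises when SMN2 exon 7 is included in transfected HEK293 cells. Compound exposure lasted 30-36 h at 37C, with 4.5 mM final sodium butyrate as control, followed by a ONE-Glo read.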
Rab9 prom act – Rab9 promoter activation; Huh7 Rab9 promoter-luciferase reporter, luminescence, 24 h; Potency, µM (doses to about 9.22 µM), without a hit: at the top dose activation, negative = inhibition, most hits filed as activators; 2.8% of 320,000 active; note: % of control where 0% means no effect; nearly all actives have a fitted effect of over 60% in size
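Huh7 cells stably carrying a Rab9 promoter-luciferase reporter, 1500 cells per well in OP-MEM I with 10% FBS, treated with compound 24 hours at 37C. Luciferase activity read by luminescence after 10 minutes with Amplite reagent.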
FLuc counter – inhibits or activates purified firefly luciferase, miR-21 counter-screen; P08659; purified FLuc, Km substrates, luminescence inhibition; Potency, µM (doses to about 57.5 µM), for the others: at the highest dose activity change, negative = inhibition, most hits filed as inhibitors; 6.9% of 360,000 active; AID 588342;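 note: plate controls were vehicle for no effect and reference inhibitor for full effect; nearly all actives have a fitted effect of over 55% in size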
Target sequence (P08659 whole entry, looked up): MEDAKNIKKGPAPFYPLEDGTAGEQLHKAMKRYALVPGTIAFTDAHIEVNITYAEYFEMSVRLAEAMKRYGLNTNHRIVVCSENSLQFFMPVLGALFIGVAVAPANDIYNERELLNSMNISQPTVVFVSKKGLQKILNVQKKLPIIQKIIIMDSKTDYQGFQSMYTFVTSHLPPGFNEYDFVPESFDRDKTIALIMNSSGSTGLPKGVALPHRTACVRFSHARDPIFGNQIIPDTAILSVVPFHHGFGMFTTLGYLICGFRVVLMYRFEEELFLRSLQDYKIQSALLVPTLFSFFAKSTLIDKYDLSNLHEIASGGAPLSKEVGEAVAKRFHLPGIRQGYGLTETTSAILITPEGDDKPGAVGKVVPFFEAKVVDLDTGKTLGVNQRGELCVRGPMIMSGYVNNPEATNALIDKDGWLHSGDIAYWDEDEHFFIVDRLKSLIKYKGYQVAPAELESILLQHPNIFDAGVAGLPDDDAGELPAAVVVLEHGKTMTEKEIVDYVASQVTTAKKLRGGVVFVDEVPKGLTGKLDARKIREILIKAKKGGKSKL
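Biochemical qHTS of compounds, final roughly 60 µM downward over six points, against 10 nM purified firefly luciferase using Km concentrations of substrates (10 uM D-luciferin, 10 uM ATP) in Tris acetate pH 7.5 buffer; luminescence output.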
ELG1 genotox – inducers of genotoxicity in HEK293T ELG1-luciferase cells. 1.3% of 330,000 active. HEK293T ELG1-luciferase reporter, luminescence, 16 h. Potency, µM (top dose mostly 46 µM), inactives show at the highest dose activity change, positive = activation, most hits filed as activators; note: % of control where 0% means no effect; nearly all actives have a fitted effect of over 60% in size
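Cells (2,000/well) expressing the ELG1-luciferase fusion are dosed by pin tool and kept 16 hr at 37 °C, 5% CO2. Signal comes from ONE-Glo luciferase reagent after 30 min at room temperature.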
ELG1 repair inh – ELG1-dependent DNA repair inhibition; 2.3% of 330,000 active; Potency, µM (doses to about 46.1 µM), for inactives: at the highest dose activity change, negative = inhibition, actives largely listed as inhibitors; HEK293T ELG1-luciferase reporter, luminescence, 16 h; DNA damage induced by 5-fluorouridine; note: % is set by controls: 0 for no effect and ±100 for the full control effect; nearly all actives have a fitted effect of over 55% in size
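Luminescence from the luciferase reporter, measured 30 min after ONE-Glo reagent at room temperature, was the read-out. Beforehand, 2,000 cells per well were exposed for 16 hr at 37 °C to 5-fluorouridine together with compound or vehicle.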
NPC1 prom act – NPC1 promoter activation; Huh7 NPC1 promoter luciferase reporter, 24 h; Potency, µM (titrated, usually from 9.22 µM), without a hit: at the top dose activation, usual class: activators; 2.4% of 320,000 active; note: % of control where 0% means no effect; nearly all actives have a fitted effect of over 60% in size
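Stable NPC1-promoter luciferase Huh7 line; cpd (DMSO) 24 h, 37 °C, 5% CO2; Amplite luciferase reagent 10 min RT; luminescence readout. qHTS format.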
* = called active by the depositor; ? = inconclusive; . = no result shown; [ ] = another dose, or the depositor's remark. In the library only some 9.2% were active in any assay of this set; here they are far more common. Calls come from the whole dose curve; as a rule, active = well fitted curve in the direction sought with a large enough effect; inconclusive = small, poorly fitted or top-dose-only effect, or another doubt; inactive = no such curve, though single readings can be large; an effect the other way counts as inactive or inconclusive. Potency is the fitted concentration of half-maximal effect.

SMILES	SMN2 splice enh	Rab9 prom act	FLuc counter	ELG1 genotox	ELG1 repair inh	NPC1 prom act
Cc1nc2nc(SCc3c(F)cccc3Cl)nn2c(C)c1Cc1ccccc1	.	.	5.4µM*	.	.	.
O=C1N=NC(=O)N1c1ccccc1	.	15%	-1%	4%	20%	3%
O=C1Cc2ccccc2C(=O)N1OCc1ccc(Cl)cc1Cl	12%	3%	24µM*	5%	21%	4%
O=C(Nc1cccc(F)c1)c1ccc(-c2ccccc2C(F)(F)F)o1	0%	3%	?	9%	24%	-4%
Cc1ccc(Nc2nc(N)c(C#N)c(CC#N)c2C#N)cc1	6%	12%	2%	3%	8%	17%
C=CCn1c(SCC(=O)Nc2cc(C)on2)nc2sc3c(c2c1=O)CCCC3	13µM*	-1%	-1%	-1%	-2%	-1%
CCC(C)(C)c1nnc(NC(=O)c2cccc([N+](=O)[O-])c2)s1	?	22%	19µM*	14%	?	20%
CC(C)C(=O)Nc1cccc(C(=O)Nc2nnc(C(C)(C)C)s2)c1	-6%	11%	13µM*	2%	18%	1%
Cc1nnc(N/N=C/c2cccc(OCc3ccc(Cl)c(Cl)c3)c2)n1N	4%[1.84 µM]	?	17µM*	5%	?	21%
COC(=O)/C(=C\Nc1ccc(Cl)cc1Cl)NC(=O)c1ccc(OC)cc1	.	-29%	?	3%	-9%	-27%
O=C(CCN1C(=O)S/C(=C\c2ccc(Cl)cc2)C1=O)Nc1ccc(C(=O)O)cc1	.	30%	15µM*	13%	?	-5%
NC(=O)c1ccsc1NC(=O)COC(=O)CNC(=O)c1ccc(Cl)cc1	.	.	.	2%	12%	.
O=C(NC1CCCCCC1)c1cc2c(Cl)nc3ccccc3c2s1	1%	.	-5%	.	.	.
CSc1nc(SCC(=O)O)c2c3c(sc2n1)COC(C)(C)C3	.	-4%	?	2%	?	-4%
COc1ccc(OC)c(NC(=O)COc2ccc3c(c2)CCC3)c1	.	-9%	-27%	1%	14%	-2%
O=c1c2c(nc3c(-c4ccccc4)c[nH]n13)CCC2	-15%	11%	?	-12%	-16%	-1%
COC(=O)c1c(NC(=O)CN2CCC3(O)CCCCC3C2c2cc(OC)ccc2OC)sc(C)c1C (stereo not given)	-40%	-2%	-2%	-10%	9.2µM*	-2%
O=C(NCCCc1ccccc1)c1cccs1	-9%	26%	?	12%	?	?
COc1ccc(/C=C/C(=O)N(C(C)C)C(C)C)cc1Br	7%	0%	-13%	?	0%	4%
CCOC(=O)N1CCN(C(=O)CSCC(=O)Nc2nc(-c3cccs3)cs2)CC1	-34%	3%	-16%	-2%	26µM*	-1%
Fc1ccc([C@H]2CCNCC2COc2ccc3c(c2)OCO3)cc1 (stereo not given in full)	1%	.	.	.	.	.
O=C(OCCOc1cccc(Cl)c1)c1cc(S(=O)(=O)N2CCOCC2)ccc1F	.	-1%	2%	4%	-1%	0%
Cc1csc(NC(=O)c2ccc(S(=O)(=O)N3CCCC3)cc2)n1	.	18%	?	-3%	-12%	18%
CC(=O)c1ccc(N2CCN(C(=O)c3cc4c(s3)CCCC4)CC2)cc1	11%	17%	24µM*	14%	9%	5%
CCOc1cc(OCC)cc(C(=O)Nc2cccc(-c3nc4ccccc4[nH]3)c2)c1	-48%	.	-1%	.	.	.
SMILES	SMN2 splice enh	Rab9 prom act	FLuc counter	ELG1 genotox	ELG1 repair inh	NPC1 prom act
CC(C)(C)c1ccc(C(=O)NNC(=O)CCC(=O)Nc2ccccc2)cc1	.	6%	3.4µM*	17%	7%	11%
O=Cc1ccc(OCc2ccc3c(c2)OCO3)cc1	.	2%	4.8µM*	18µM*	?	17%
Cc1cc(NCc2ccccn2)n2ncc(-c3ccc(Cl)cc3)c2n1	.	?	11µM*	6%	?	?
COc1cc(C=C(c2nc3ccccc3s2)c2nc3ccccc3s2)ccc1O	-13%	-5%	?	1%	?	-1%
Cc1ccc(C(=O)N(CCc2ccccc2)Cc2ccccc2)cc1S(=O)(=O)N1CCCCC1	.	1%	3%	-9%	?	1%
CCC(=O)Nc1cccc(C2=NN(c3ccccc3)C(c3ccc(OC)cc3)C2)c1 (stereo not given)	.	-6%	-13%	-3%	?	2%
CC(=O)Nc1ccc(S(=O)(=O)Nc2nc3ccccc3s2)cc1	21%	0%	5%	0%	13%	-1%
COC(=O)c1cccc(NC(=O)C2COc3ccccc3O2)c1 (stereo not given)	9%	?	17µM*	18µM*	?	?
Cc1cc(C)c2oc(-c3ccc(Cl)c(NC(=O)c4ccc(C#N)cc4F)c3)nc2c1	?	-16%	17µM*	9%	?	-4%
O=C(COC(=O)c1cccnc1Cl)c1cccc(Cl)c1	-4%	17%	13µM*	11%	?	2%
CC(=O)c1cccc(NC(=O)NC2CCCc3ccccc32)c1 (stereo not given)	.	-7%	-3%	-2%	-1%	-2%
CCOC(=O)C(=CNc1ccc(C(F)(F)F)cc1Cl)C(=O)OCC	.	3%	13µM*	-1%	0%	2%
Cc1cc(NC(=O)CCCN2C(=O)/C(=C/c3ccccc3Cl)SC2=S)no1	.	0%	-1%	-9%	?	2%
Oc1ccccc1N1CCN(c2ncnc3scc(-c4ccccc4)c23)CC1	.	-6%	4%	-23%	18µM*	-2%
CC(=O)N1CCCc2cc(S(=O)(=O)NC(C(=O)NCc3ccc(C)cc3)C(C)C)ccc21 (stereo not given)	-14%	1%	-1%	1%	4%	2%
Cc1cc(C(=O)CSc2nnc(N)s2)c(C)n1Cc1ccco1	?	0.45µM*	3µM*	1.8µM*	?	0.45µM*
O=c1cc(-c2ccccc2Cl)oc2ccc([N+](=O)[O-])c(O)c12	-27%	-1%	-10%	0%	-3%	0%
COc1ccccc1Nc1nc(NCC(C)C)nc(N)c1[N+](=O)[O-]	.	-10%	-5%	-7%	8.2µM*	-3%
Nc1nc2ccccc2n1C(=O)c1ccccc1	1.6µM*	0.35µM*	0.76µM*	0.65µM*	?	?
CC(C)(C)C(=O)COC(=O)c1cc2ccccc2cc1O	?	1%	6.7µM*	?	?	-1%
